In PubChem BioAssay (NCI):
Several values for one entry are separate records, joined by “and”; a condition that tells them apart may be missing. Identical values can stand only once. About 83,000 compounds went through this panel and 20% of them were active in at least one assay; those are over-represented in the sample as a whole.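 Growth was measured after 48 h exposure to one concentration of compound in 96-well plates. Values under 10 count as active.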 Activity calls are given as the source filed them.

Legend:
Experiment in all cases: NCI-60 one-dose screen, 48 h (100 = growth as untreated, 0 = no growth, -100 = all killed)
NCI-H23 lung = system: NCI-H23 lung
NCI-H226 lung = system: NCI-H226 lung
NCI-H322M lung = system: NCI-H322M lung
HOP-62 NSCLC = system: HOP-62 NSCLC
NCI-H460 lung = system: NCI-H460 lung
HOP-92 NSCLC = system: HOP-92 NSCLC
NCI-H522 lung = system: NCI-H522 lung
A549/ATCC NSCLC = conditions: 10 µM unless noted
786-0 renal = system: 786-0 renal
COLO 205 colon = conditions: 10 µM unless noted

Measured: growth

CNC(=O)c1cc(Oc2ccc(NC(=O)Nc3ccc(Cl)c(C(F)(F)F)c3)cc2)ccn1
-2.52% (active) and 18.3% (inactive): NCI-H322M lung; 10 µM unless noted
inactive: 786-0 renal; 10 µM unless noted 16.2% and 15.5%
active: NCI-H23 lung; 10 µM unless noted -10.2% and -19.9% | NCI-H226 lung; 10 µM unless noted -17.8% and -23.1% | NCI-H460 lung; 10 µM unless noted 6.19% and 2.65% | HOP-92 NSCLC; 10 µM unless noted -22.9% and -30.7% | NCI-H522 lung; 10 µM unless noted -18.5% and -38.9% | A549/ATCC NSCLC 3.89% and -36.4% | COLO 205 colon -46% and -24.7%
5.13% (active) and 22.5% (inactive): HOP-62 NSCLC; 10 µM unless noted

COc1ccc(NC(=S)Nc2ccccn2)cc1
inactive: NCI-H23 lung; 10 µM unless noted 96% | NCI-H226 lung; 10 µM unless noted 86.2% | NCI-H322M lung; 10 µM unless noted 97% | HOP-62 NSCLC; 10 µM unless noted 97.9% | NCI-H460 lung; 10 µM unless noted 100% | HOP-92 NSCLC; 10 µM unless noted 77% | NCI-H522 lung; 10 µM unless noted 98.4% | A549/ATCC NSCLC 101% | 786-0 renal; 10 µM unless noted 90.4% | COLO 205 colon 110%

Cc1nnc(NC/C=C/c2ccccc2)s1
98.5% (inactive) and 2.04% (active): NCI-H23 lung; 10 µM unless noted
inactive: NCI-H226 lung; 10 µM unless noted 106% and 102% | NCI-H322M lung; 10 µM unless noted 88.5% and 112% | HOP-62 NSCLC; 10 µM unless noted 88.7% and 111% | NCI-H460 lung; 10 µM unless noted 105% and 108% | HOP-92 NSCLC; 10 µM unless noted 91.3% and 91.5% | NCI-H522 lung; 10 µM unless noted 112% | A549/ATCC NSCLC 101% | 786-0 renal; 10 µM unless noted 100% and 102% | COLO 205 colon 110% and 113%

CCOc1ccc2cc(-c3nn(CC4CCNCC4)c4ncnc(N)c34)ccc2c1
inactive: NCI-H23 lung; 10 µM unless noted 77.5% and 55.6% | NCI-H226 lung; 10 µM unless noted 67.5% and 52.5% | NCI-H322M lung; 10 µM unless noted 91.6% and 75.4% | HOP-62 NSCLC; 10 µM unless noted 83.2% and 64.9% | NCI-H460 lung; 10 µM unless noted 96.7% and 49.7% | HOP-92 NSCLC; 10 µM unless noted 72.5% and 26.5% | NCI-H522 lung; 10 µM unless noted 86.5% and 81.4% | A549/ATCC NSCLC 85% and 59% | 786-0 renal; 10 µM unless noted 91.4% and 36% | COLO 205 colon 93% and 15.3%

O=Nc1ccc(O)cc1
inactive: NCI-H23 lung; 10 µM unless noted 78.9% and 94.9% | NCI-H226 lung; 10 µM unless noted 95.5% and 109% | NCI-H322M lung; 10 µM unless noted 104% and 97.4% | HOP-62 NSCLC; 10 µM unless noted 101% and 97.3% | NCI-H460 lung; 10 µM unless noted 109% and 96.9% | HOP-92 NSCLC; 10 µM unless noted 90.4% and 101% | NCI-H522 lung; 10 µM unless noted 87.8% and 78.5% | A549/ATCC NSCLC 99% and 93.9% | 786-0 renal; 10 µM unless noted 98.2% and 110% | COLO 205 colon 104% and 111%

Cc1cccc(/C=C\C(=O)c2ccc(Cl)cc2)c1
inactive: NCI-H23 lung; 10 µM unless noted 93.9% and 102% | NCI-H226 lung; 10 µM unless noted 112% and 100% | NCI-H322M lung; 10 µM unless noted 103% and 92.6% | HOP-62 NSCLC; 10 µM unless noted 109% and 113% | NCI-H460 lung; 10 µM unless noted 110% and 102% | HOP-92 NSCLC; 10 µM unless noted 82.3% | NCI-H522 lung; 10 µM unless noted 94.2% | A549/ATCC NSCLC 88.8% and 85.8% | 786-0 renal; 10 µM unless noted 82% and 74.2% | COLO 205 colon 121% and 111%

Cc1ccc(S(=O)(=O)NCN2C(=O)c3ccccc3C2=O)cc1
inactive: NCI-H23 lung; 10 µM unless noted 103% | NCI-H226 lung; 10 µM unless noted 115% | NCI-H322M lung; 10 µM unless noted 105% | HOP-62 NSCLC; 10 µM unless noted 112% | NCI-H460 lung; 10 µM unless noted 113% | HOP-92 NSCLC; 10 µM unless noted 109% | NCI-H522 lung; 10 µM unless noted 103% | A549/ATCC NSCLC 99% | 786-0 renal; 10 µM unless noted 103%

COc1ccc(Cl)cc1C(=O)NCCc1ccc(S(=O)(=O)NC(=O)NC2CCCCC2)cc1
inactive: NCI-H23 lung; 10 µM 103% and 104% | NCI-H23 lung; 100 µM 81.8% | NCI-H226 lung; 10 µM 101% and 97.4% | NCI-H226 lung; 100 µM 62.4% | NCI-H322M lung; 10 µM 96.2% | NCI-H322M lung; 100 µM 88.5% | HOP-62 NSCLC; 10 µM 88.3% | HOP-62 NSCLC; 100 µM 69.1% | NCI-H460 lung; 10 µM 103% and 114% | NCI-H460 lung; 100 µM 72.2% | HOP-92 NSCLC; 10 µM 74% and 95.5% | HOP-92 NSCLC; 100 µM 63.6% | NCI-H522 lung; 10 µM 97% | NCI-H522 lung; 100 µM 54.1% | 786-0 renal; 10 µM 107% and 98.6% | 786-0 renal; 100 µM 75.5% | COLO 205 colon 117% and 112%

Nc1nc2ncc(CNc3ccc(C(=O)N[C@@H](CCc4nn[nH]n4)C(=O)O)cc3)nc2c(=O)[nH]1
inactive: NCI-H23 lung; 10 µM unless noted 95.7% and 95.5% | NCI-H226 lung; 10 µM unless noted 98.7% and 93.8% | NCI-H322M lung; 10 µM unless noted 103% and 102% | HOP-62 NSCLC; 10 µM unless noted 103% and 92.1% | NCI-H460 lung; 10 µM unless noted 100% and 101% | HOP-92 NSCLC; 10 µM unless noted 93.4% and 78.5% | NCI-H522 lung; 10 µM unless noted 101% and 84.6% | A549/ATCC NSCLC 106% and 95.3% | 786-0 renal; 10 µM unless noted 106% and 109% | COLO 205 colon 107% and 110%
